# About 64,000 (15%) of roughly 420,000 compounds were called active. Roughly 27% stayed inconclusive and do not appear here. Not all results are given here. Unmarked numbers belong to inactive results. Calls come from the whole dose curve; as a rule, active = well fitted inhibition curve with a large enough effect; inconclusive = small, poorly fitted or top-dose-only effect; inactive = flat fitted curve, though single readings scatter.
# Experiment: qHTS for Inhibitors of human tyrosyl-DNA phosphodiesterase 1 (TDP1): qHTS in cells in absence of CPT; note: nearly all actives have a fitted effect of over 55% in size
# Settings: DT40 Tdp1-/- hTDP1 cells, no CPT, ATP luminescence, 48 h; activity change, negative = growth inhibition: at 46.2 µM (top of the series)
# From the text: Human tyrosyl-DNA phosphodiesterase 1 (TDP1) is a novel repair gene, and we propose to use it as a new target for anticancer drug development. TDP1 is not an essential protein, but under treatment with topoisomerase I poison (camptothecin: CPT), TDP1 works as a critical factor for cell survival. To directly identify novel TDP1 inhibitors active in a cellular environment, we have knocked-out the Tdp1 gene in chicken DT40 cells (Tdp1-/-) and generated a complemented counterpart cells that contains a stable transfection of the human TDP1 gene (Tdp1-/-;hTDP1 cells). For the primary screen, Tdp1-/-;hTDP1 cells will be exposed to small molecules in the presence or absence of CPT, and their growth kinetics will be evaluated after 48 hours by measuring ATP activity. […] The hit compounds will then be evaluated in the presence or absence of CPT using Tdp1-/- cells. […] In tertiary assays, biochemical gel-based assays will be used to assess whether the hit compounds specifically target TDP1.
# To this end, we have screened this cell line against the MLSMR in two primary screens. In one screen we add CPT and in the other we screen in the absence of CPT; this AID represents the screen where CPT was absent.
# NIH Chemical Genomics Center [NCGC]
# NIH Molecular Libraries Probe Centers Network [MLPCN]
# Assay Submitter (PI): Yves Pommier, NCI
# DT40-hTDP1 cells without 20 nM Camptothecin (add 20 microL of DMSO in 1 L of cell culture medium) were dispensed at 400 cells/5microL/well in tissue culture treated 1536-well white wall/solid bottom assay plates (Greiner Bio-One North America, NC, U.S.A.) using a Multidrop Combi 8 channel dispenser (Thermo Fisher, Waltham, MA, USA). 23 nL compounds and controls were transferred using the pin tool (Kalypsys, San Diego, CA, USA) to the assay plates. The assay plates were then incubated at 37 masculineC for a minimum 48 hr. Three microL of Cell Titer Glo solution was added to the plates and incubated at RT in dark for 30 min. Luminescence was read using ViewLux (Perkin Elmer) with 1 sec exposure slow speed, high gain and 2x binning.
# % is set by controls: 0 for no effect and ±100 for the full control effect; potency is the fitted concentration of half-maximal effect.
SMILES,"activity change, negative = growth inhibition",Potency
CCOCCOCCC(C(=O)O)P(=O)(c1ccccc1)c1ccccc1 (stereo not given),9.02%,–
Cc1c(C(=O)OCC(=O)N2CCCC2=O)oc2ccccc12,5.48%,–
Cc1onc(-c2ccccc2)c1C(=O)N1CCN(S(=O)(=O)c2ccccc2C(F)(F)F)CC1,-6.01%,–
COC(C[C@@H]1O[C@@H]1C(=O)[C@H](C)OCc1ccccc1)OC,-4.23%,–
Cc1cc(C)cc(NS(=O)(=O)c2ccc(Oc3ncc(C(F)(F)F)cc3Cl)cc2)c1,–,13 µM (active)
Cc1ccc(SCC(=O)NC(=O)NCc2ccco2)c(C)c1,-15.3%,–
Cc1sc2ccccc2c1CNC[C@H]1O[C@@H](n2ccc(=O)[nH]c2=O)[C@H](O)[C@@H]1O,1.3%,–
CCOC(=O)C1(CCOc2ccccc2)CCN(Cc2ccc(C#CCCO)cc2)CC1,–,16.4 µM (active)
OC[C@@H]1CN(Cc2ccc3c(c2)OCO3)C[C@H](n2cnc3c(NCc4ccco4)ncnc32)O1,-9.44%,–
CCOC(=O)CN1CCC(c2ccccc2)CC1,-7.84%,–
Cc1cc(C(=O)OCC(=O)Nc2nnc(C(C)C)s2)c2ccccc2n1,-1.36%,–
CCCCNCCS(=O)(=O)NCc1ccccc1,-17.8%,–
Cc1nc2nc[nH]n2c(=O)c1NC(=O)c1cccc(OCC(C)C)c1,-10.7%,–
Cc1cc(C(=O)NNC(=O)c2cccc(S(=O)(=O)N3CCOCC3)c2)c2ccccc2n1,-3.56%,–
COc1cccc(N2CCN(C(=O)CCCCCn3c(=O)[nH]c4ccccc4c3=O)CC2)c1,–,20.6 µM (active)
CCC(C)NC(=O)C1CCCN(C(=O)NC2CCCCC2)C1 (stereo not given),0.165%,–
COc1cccc(CNC(=O)C2CCN(S(=O)(=O)c3cccc4cccnc34)CC2)c1,-14.2%,–
CC(=O)Nc1ccc(S(=O)(=O)NC2(C(F)(F)F)C(=O)Nc3c2c(=O)[nH]c(=O)n3Cc2ccccc2)cc1 (stereo not given),-32.8%,–
O=C(Nc1ccc(Cl)cc1)c1csc([C@@H]2O[C@H](CO)[C@H](O)[C@H](O)[C@H]2O)n1,-0.432%,–
CC(=O)Cc1nsc(NC(=O)c2ccc(Cl)cc2Cl)n1,-8%,–
COc1ccc(OCC(=O)NCCS(=O)(=O)N2CCN(c3ccc(F)cc3)CC2)cc1,7.95%,–
CC(C)(C)NC(=O)CSC(=Nc1ccccc1F)NC#N,–,16.4 µM (active)
CC(=O)c1ccc(NC(=S)NC(=O)CC(C)C)cc1,10.3%,–
COc1ccc(S(=O)(=O)NCc2cccn2Cc2cccc(C)c2)cc1,-0.409%,–
CCOC(=O)Nc1sc(C(=O)N(C)C)c(C)c1C(=O)OCC,-18.5%,–
N#CCCn1cnc2ccccc21,-13.7%,–
CC(C)C1=CC2=CC[C@H]3[C@](C)(C(=O)O)CCC[C@]3(C)C2CC1 (stereo not given in full),3.41% [at 9.04 µM],–

SMILES,"activity change, negative = growth inhibition",Potency
O=C(O)c1ccc(NS(=O)(=O)c2cccc3nsnc23)cc1,-2.12%,–
COc1ccc(Cc2nnc(SC)[nH]c2=O)cc1,13.9%,–
COc1cc(/C=C2/C(=O)NN(c3cccc(Cl)c3)C2=O)cc(Br)c1O,-2.28%,–
Cc1cccc(C)c1NC(=O)CN1CCN(c2ccc(F)cc2)CC1,–,20.6 µM (active)
C/C(=N/NC(=O)c1ccncc1)c1ccc2c(c1)OCO2,1.98%,–
CCOC(=O)C(C)N(c1ccccc1Cl)S(C)(=O)=O (stereo not given),-1.47%,–
Cc1ccc(Cn2c(=O)n(CCCC(=O)NCc3ccccc3Cl)c(=O)c3ccccc32)cc1,-2.45%,–
Cc1ccc(C(=O)NC2CC(C)(C)NC(C)(C)C2)c(C)c1,-20.5%,–
CC(=O)NC(Cc1c[nH]c2ccccc12)C(=O)O (stereo not given),-0.64%,–
CC(=O)c1c(C)oc2ccc(NS(=O)(=O)c3ccc(C(=O)O)cc3)cc12,-15.3%,–
CC(=O)Nc1ccc(NC(=O)C(C)OC(=O)C2CC(=O)N(CCc3ccccc3)C2)cc1 (stereo not given),-12.2%,–
CCN(C[C@H]1N[C@@](CC)(C(=O)OC)[C@H]2C(=O)N(C)C(=O)[C@@H]12)C(=O)Nc1ccc(F)cc1,-6.24%,–
N#C/C(C(=O)N1CCOCC1)=C1/SC(Cc2ccc(F)cc2)C(=O)N1c1ccccc1 (stereo not given),5.03%,–
Cc1ccnc(N2CCCC(C(=O)Nc3cc(F)ccc3C)C2)n1 (stereo not given),-13%,–
CCOC(=O)C1CCN(CCC(=O)Nc2cccc(C)c2)CC1,3.8%,–
CCOC(=O)CSc1nnc(NC(=O)C2CC(=O)N(c3ccc(F)cc3)C2)s1 (stereo not given),-11.9%,–
CCN(c1ccc2c(c1)OCO2)S(=O)(=O)c1cc(Br)cc2c1N(C(=O)C1CC1)CC2,–,25.9 µM (active)
CCCc1ccc(OCc2ccc(C(=O)N/N=C/c3cccc([N+](=O)[O-])c3)o2)c(OC)c1,–,6.51 µM (active)
O=C(OC(C(=O)NC1CCCC1)c1ccc(F)cc1)c1ccno1 (stereo not given),-10.5%,–
CC(=O)Nc1ccc(-c2ccnc3c2CC(C(=O)NC(C)C)O3)cc1 (stereo not given),-21.1%,–
O=C(Cn1cnc2ccccc21)N/N=C/c1ccco1,15%,–
CCc1ccc(OCC(O)CN2CCN(CCO)CC2)cc1 (stereo not given),5.07%,–
COc1ccc(-c2onc(C)c2C)cc1S(=O)(=O)NCc1cccs1,–,18.4 µM (active)
Cc1cc(C)c2[nH]c(=O)c(CN(Cc3ccccc3)C(=S)NCCCN(C)C)cc2c1,–,16.4 µM (active)
CCCCn1c(N)c(N(CCOC)C(=O)c2cccc(S(=O)(=O)N3CCCCC3)c2)c(=O)[nH]c1=O,4.74%,–
COc1ccccc1NC(=O)C1=C(C)NC2=C(C(=O)CCC2)C1c1ccc(C)o1 (stereo not given),-2.13%,–
COC(=O)C1(C)NC(c2ccc(C)cc2)C2C(=O)N(c3ccc(F)cc3)C(=O)C21 (stereo not given),5.47%,–

SMILES,"activity change, negative = growth inhibition",Potency
N#CC1(Nc2ccc(-c3ccc(Cl)cc3)cc2)CCCC1,-29.4%,–
Oc1ccc2c(c1)OCC1c3cc4c(cc3OC21)OCO4 (stereo not given),1.62%,–
Cc1cc([N+](=O)[O-])c(=O)[nH]c1C,-2.5%,–
O=C1c2ccccc2S(=O)(=O)N1CC(O)Cn1c2ccccc2c2ccccc21 (stereo not given),-9.56%,–
O=C(N[C@@H](Cc1ccccc1)C(=O)OCc1ccccc1)c1nc[nH]c1C(=O)NC1CCNCC1,0.388%,–
Cc1[nH]c(C)c(S(=O)(=O)N2CCN(c3cccc(C(F)(F)F)c3)CC2)c1C(=O)N1CCCCC1,–,10.3 µM (active)
CCC(=O)NNc1cc(=O)c2c(=O)n(C)c(=O)n(C)c2[nH]1,-2.61%,–
CCC(C)(C)NC(=O)C(c1ccccn1)N(C(=O)c1csnn1)c1ccccc1 (stereo not given),-21.4%,–
O=C(CSCc1cccs1)N1CCCC1,-13.6%,–
CS(=O)(=O)N(Cc1nc2sc3c(c2c(=O)[nH]1)CCCC3)C1CCCCC1,–,23.1 µM (active)
CCOc1cc2[nH]c(=S)n(CCN3CCCCC3C)c(=O)c2cc1OCC (stereo not given),-22.3%,–
Cc1ccc(S(=O)(=O)N2CCCC2CO)cc1 (stereo not given),0.298%,–
CCC(CC)NC(=O)/C=C/c1cccc([N+](=O)[O-])c1,-26.5%,–
CCOC(=O)NCc1ccc2c(c1)OCO2,-1.31%,–
CCCCOCCCNC(=O)C[C@@H]1C[C@@]2(C(=O)OC)CCCCC=C2N(CCC2=CCCCC2)C1=O,–,23.1 µM (active)
CCOCCCNC(=O)Cc1cc(=O)[nH]c(=O)[nH]1,-0.0606%,–
Clc1ccc(-c2cc(C3CCNCC3)[nH]n2)c(Cl)c1,–,20.6 µM (active)
CN(C)/N=C/c1cc(Cl)cc([N+](=O)[O-])c1O,-9.36%,–
O=C(CCc1ccccc1)Nc1nn[nH]n1,-2.74%,–
Cc1ccc(S(=O)(=O)N2[C@@H](c3cccc4ccccc34)C(C(=O)O)=C[C@H]2C(C)(C)C)cc1,5.31%,–
CC(=O)N(c1ccc2oc(=O)sc2c1)S(=O)(=O)c1ccc(C)cc1,–,16.4 µM (active)
O=C(NC1CCCC1)C(c1c(F)cccc1Cl)N(C(=O)c1csnn1)C1CC1 (stereo not given),-3.6%,–
O=C(CCc1nnc2ccc(NCc3ccccc3Cl)nn12)NCC1CCN(C2CCCC2)C1 (stereo not given),-15.2%,–
CC(C)Cc1nnc(NC(=O)CCC(=O)Nc2ccc3cn[nH]c3c2)s1,1.32%,–
NC(=O)C1CC=CCC1C(=O)OCC(Cl)=C(Cl)Cl (stereo not given),4.67%,–
COc1cc(NC(=O)c2noc3c2CSc2ccccc2-3)cc(OC)c1OC,–,8.2 µM (active)
CCC(=O)Nc1ccc(C(=O)NNC(=O)c2ccc(Cl)cc2)cc1,-2.27%,–

SMILES,"activity change, negative = growth inhibition",Potency
COc1ccccc1CN1CCC(CNC(=O)c2cnn(-c3ccccc3Cl)c2C2CCN(C(=O)OC(C)(C)C)CC2)CC1,–,8.2 µM (active)
C/C(Cc1ccccc1)=N\NC(=O)CNC(=O)c1ccccc1Cl,6.63%,–
Cc1nn(Cc2ccccc2)c(C)c1CNC(=O)c1ccc(F)c(S(=O)(=O)N2CCOCC2)c1,-29.9%,–
CN1CCN(S(=O)(=O)c2cccc(C(=O)O)c2)CC1,-4.32%,–
c1ccc(CC2CCN(c3nc4ccccc4n4cnnc34)CC2)cc1,-8.6%,–
CCN(CC(=O)Nc1ccc(OC)cc1)C(=O)c1ccc(=O)n(Cc2ccccc2)n1,-9.51%,–
Cc1cc2nc(SCCN3CCOCC3)[nH]c2cc1C,-12.7%,–
COc1ccc(C(=O)NC2=NCCS2)c(OC)c1,-17.6%,–
CN(C)CC(C)(C)CNC(=O)c1cc(Br)cc(Br)c1O,1.87%,–
C/C(=N/NC(=O)c1cc(Cl)ccc1O)C12CC3CC(CC(C3)C1)C2,-1.21%,–
Cc1cc(=O)[nH]c(N/N=C/c2ccc3c(c2)OCCO3)n1,16.8%,–
Cc1cc(C2=NNC(=Nc3ccc(S(=O)(=O)N4CCOCC4)cc3)SC2)c(C)n1CC1CCCO1 (stereo not given),–,2.91 µM (active)
COc1ccc(-c2nc(CS(=O)CC(=O)NCc3ccccc3)c(C)o2)cc1OC (stereo not given),6.91%,–
CCOc1cc(/C=N/NC(=O)CN2CCCCC2)ccc1O,-15.1%,–
CC(Oc1ccc(Cl)cc1)C(=O)Nc1ncccn1 (stereo not given),-16.2%,–
O=C(COC(=O)CCc1c[nH]c(=O)[nH]1)Nc1ccccc1Cl,-3.82%,–
Cc1ccc(/C=N/NC(=O)CN2CCN(Cc3ccccc3)CC2)s1,-20.3%,–
Cn1c2c(c(=O)n(C)c1=O)C(c1cccc(F)c1)C(C#N)=C(N)O2 (stereo not given),0.646%,–
COCCNc1ncnc2c1nc1n2CCCC1,0.903%,–
COc1ccc(NC(=O)Nc2cccc(-c3noc(C)n3)c2)cc1,-28.2%,–
CC(Oc1ccc(F)cc1F)C(=O)/C=C/N(C)C (stereo not given),-3.1%,–
CCCc1cc(=O)n2[nH]c(C)c(-c3ccc(Cl)cc3)c2n1,–,14.6 µM (active)
COc1ccc(CCNC(=O)CCc2ccccc2O)cc1OC,-27.5%,–
O=c1c(-c2cccc(Cl)c2)c[nH]n1-c1ccccc1,–,16.4 µM (active)

# Source: PubChem BioAssay AID686978 (National Center for Advancing Translational Sciences (NCATS), 2013)
